In article PMC5540273 (PLoS ONE, 2017):

Legend:
Conditions in all cases: concentration: 1 μM, replicates: in singlicate; n = 1
FLT1 = tested on: FLT1
FLT3-autoinhibited = tested on: FLT3-autoinhibited
FLT3 = tested on: FLT3
FLT4 = tested on: FLT4
FRK = tested on: FRK
FYN = tested on: FYN
GAK = tested on: GAK
GCN2(Kin.Dom.2,S808G) = tested on: T1, GCN2(Kin.Dom.2,S808G)
T1 construct: gene EIF2AK4

GRK1 = tested on: GRK1
GRK2 = tested on: T2, GRK2
T2 construct: gene ADRBK1
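Further: KINOMEscan kinase panel screen.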

Row | SMILES | %Inh (FLT1) [%] | %Inh (FLT3-autoinhibited) [%] | %Inh (FLT3) [%] | %Inh (FLT4) [%] | %Inh (FRK) [%] | %Inh (FYN) [%] | %Inh (GAK) [%] | %Inh (GCN2(Kin.Dom.2,S808G)) [%] | %Inh (GRK1) [%] | %Inh (GRK2) [%]
1 | CCn1c(-c2c(N)noc2C)nc2cnccc21 [SB-737856] | 20 | 0 | 0 | 0 | 11 | 3 | 21 | 7 | 0 | 0
2 | COc1ccc(Nc2nccc(-c3ccc(NC(=O)c4cc5cc(F)ccc5[nH]4)cc3)n2)cc1 [GSK1229496] | 4 | 0 | 0 | 9 | 0 | 0 | 0 | 0 | 3 | 9
3 | Cc1c(Cn2c3ccccc3n3c(=O)cc(N4CCOCC4)nc23)cccc1C(F)(F)F [GSK2306394] | 27 | 17 | 11 | 18 | 0 | 20 | 18 | 5 | 0 | 0
4 | CNC(=O)c1ccc(C)c(-n2c(C)cc(OCc3ccc(F)cc3F)c(Br)c2=O)c1 | 2 | 0 | 0 | 0 | 0 | 0 | 0 | 0 | 0 | 4
5 | Cc1cccc2c(-c3ccncn3)c(-c3ccc(F)cc3)nn12 [GW515532] | 32 | 12 | 0 | 10 | 0 | 1 | 76 | 18 | 3 | 0
6 | Cc1ccc(NC(=O)Nc2ccccc2F)cc1-c1ccc(C(=O)Nc2ccncc2)cc1 [GSK1398477] | 45 | 0 | 13 | 34 | 72 | 40 | 24 | 28 | 0 | 0
7 | Cc1nccc(-c2c(-c3ccc(F)cc3)ncn2CCCN2CCOCC2)n1.Cl [SB-282975] | 21 | 19 | 6 | 23 | 2 | 9 | 9 | 0 | 78 | 0
8 | O=C1NC(=O)C(c2ccc(Cl)cc2)=C1Nc1cccc(Cl)c1 [SB-317651] | 0 | 11 | 0 | 0 | 0 | 0 | 0 | 2 | 11 | 0
9 | CS(=O)(=O)CCNCc1nc(-c2ccc3ncnc(Nc4ccc5c(cnn5Cc5ccccc5)c4)c3c2)cs1.Cl.Cl [GW569716] | 20 | 0 | 0 | 0 | 9 | 0 | 0 | 1 | 0 | 0
10 | COc1cccc(CNC(=O)NC2CCN(c3ccnc(Nc4ccc(F)cc4)n3)C2)c1 (centres unmarked) [GSK1379723] | 31 | 0 | 0 | 12 | 16 | 0 | 12 | 0 | 13 | 0
11 | CC(=O)c1c(C)c2cnc(Nc3ccn(C)n3)nc2n(C2CCCC2)c1=O | 4 | 2 | 0 | 0 | 28 | 0 | 0 | 36 | 0 | 17
12 | COc1ccc(Nc2nccc(N3CCC(NC(=O)C(C)c4ccc(Cl)cc4)CC3)n2)cc1 (centres unmarked) [GSK1379812] | 26 | 0 | 0 | 2 | 0 | 12 | 1 | 0 | 0 | 0
13 | O=C(Nc1n[nH]c2nc(-c3ccco3)c(Br)cc12)C1CCN(Cc2ccccc2)C1.O=C(O)[C@H](O)[C@@H](O)C(=O)O (centres unmarked) [SB-742034] | 0 | 10 | 7 | 6 | 0 | 0 | 8 | 0 | 42 | 0
14 | CCn1c(-c2ccccc2)nc2cnccc21 [SB-733416] | 53 | 0 | 0 | 27 | 27 | 14 | 0 | 0 | 6 | 0
15 | CC[C@@H]1CO[C@H](C(=O)Nc2ccccc2)CN1c1cc(-c2ccc3c(N)n[nH]c3c2)nc(NC)n1 [GSK2376236] | 28 | 0 | 0 | 20 | 0 | 39 | 26 | 0 | 0 | 0
16 | CNc1nc(-c2ccc3c(N)n[nH]c3c2)cc(N2C[C@@H](C(=O)Nc3ccccc3)CC[C@H]2C)n1 [GSK2298859] | 35 | 0 | 0 | 12 | 0 | 2 | 0 | 0 | 100 | 0
17 | NS(=O)(=O)c1cccc(N/C=C2\C(=O)Nc3ccc(S(=O)(=O)Cc4c(Cl)cccc4Cl)cc32)c1 [GSK398099] | 12 | 0 | 0 | 0 | 0 | 35 | 18 | 0 | 0 | 0
